A selection: hits, their analogues and other compounds. The true share with any hit is near 1.4%.
PINK1 expr mod – A Quantitative High throughput Screen to Identify Chemical Modulators of PINK1 Expression; PINK1 immunofluorescence, high-content cytometry, 24 h; Potency, µM (titrated, usually from 76.6 µM), for the others: at the top dose activation (PINK1 increase), usual class: activators; actives 0.2% (n = 410,000); AID 624263, 2012; active means well fitted activation curve with a large enough effect; inconclusive means small, poorly fitted or top-dose-only effect; cell line not stated here; further: potency means the concentration at half of the fitted maximal effect; % of control where 0% means no effect; nearly all actives have a fitted effect of over 65% in size
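PINK1 protein level read as immunofluorescence by microplate cytometer in a fixed, stained stable cell line after 24 h exposure to five compound concentrations, with CCCP as control.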
p53 reactivator – qHTS assay for re-activators of p53 using a Luc reporter | H1299 p53-A138V BP100-luciferase reporter, luminescence, 24 h | Potency, µM (top dose mostly 92.2 µM), for inactives: at the highest dose activity change, positive = activation, hits mostly activators | actives 0.063% (n = 320,000) | AID 504706, 2011; further: potency means the concentration at half of the fitted maximal effect; % of control where 0% means no effect; nearly all actives have a fitted effect of over 45% in size
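H1299 (p53-null), stable ts p53-A138V + BP100-Luc; 1000 cells/well, Opti-MEM/10% FBS; cpd 4 pt, 1:5; 24 h, 37 deg C, 5% CO2; detection reagent 10 min RT; luminescence.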
CCT chaperon mod – High-Throughput Screening for Modulators of Cytosolic Chaperonin Activity. purified chaperonin ATPase assay, HTRF ADP detection, 30 min. activity change, % (no concentration beside the values), hits read low. actives 0.3% (n = 360,000). AID 651819, 2012; in the data active means activity change below about -30%; further: on the % scale 0 is the no-effect control and ±100 the full control effect
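We incubate TRiC, 40 or 20 nM final, with library compounds at 76 uM and 10 uM ATP for 30 min at 37 °C. ADP formed is detected with Transcreener HTRF reagents after 30 min at room temperature.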
12-LOX inh – Primary qHTS assay for inhibitors of human arachidonate 12S-lipoxygenase (ALOX12): Round 2. Polyunsaturated fatty acid lipoxygenase ALOX12 (Homo sapiens), P18054. purified 12hLO, xylenol orange hydroperoxide absorbance. Potency, µM (highest dose often 108 µM), inactives show at the highest dose activity change, negative = inhibition, usual class: inhibitors. actives 1.1% (n = 580,000). AID 1671190, 2021; further: potency means the concentration at half of the fitted maximal effect; on the % scale 0 is the no-effect control and ±100 the full control effect
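Hydroperoxide product was detected by ferrous iron/xylenol orange as the 573 to 405 nm absorbance ratio. Arachidonic acid at 40 uM (final) was turned over for 30 min at room temperature by 150 nM human 12hLO, pH 7.0 Hepes buffer, after 15 min compound preincubation.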
Mm-Cpn inhibitor – Inhibitors of TCP-1 ring complex (TRiC) of Methanococcus maripaludis (MmCpn): qHTS; Chaperonin Mm-Cpn (Methanococcus maripaludis); Potency, µM (series often up to 76.9 µM), without a hit: at the top dose activity, negative = inhibition, actives largely listed as inhibitors; AID 504842, 2011; purified Mm-Cpn ATPase, ADP Transcreener TR-FRET; actives 0.031% (n = 330,000); further: potency means the concentration at half of the fitted maximal effect; on the % scale 0 is the no-effect control and ±100 the full control effect; nearly all actives have a fitted effect of over 80% in size
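Inhibition of chaperonin ATP hydrolysis is measured as reduced ADP production, detected by competitive TR-FRET in which signal falls with ADP. Final enzyme 25 nM and ATP 10 uM, reacted 30 min at 37°C.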
ASM inhibitor – Inhibitors of Secretory Acid Sphingomyelinase (S-ASM): qHTS; actives 0.006% (n = 340,000); placental ASM, HMU-PC fluorogenic substrate, 60 min; Sphingomyelin phosphodiesterase (Homo sapiens), P17405; Potency, µM (highest dose often 57.5 µM), for inactives: top-dose activity change, negative = inhibition, hits mostly inhibitors; further: potency means the concentration at half of the fitted maximal effect
Target sequence (P17405 47-631 limits assumed): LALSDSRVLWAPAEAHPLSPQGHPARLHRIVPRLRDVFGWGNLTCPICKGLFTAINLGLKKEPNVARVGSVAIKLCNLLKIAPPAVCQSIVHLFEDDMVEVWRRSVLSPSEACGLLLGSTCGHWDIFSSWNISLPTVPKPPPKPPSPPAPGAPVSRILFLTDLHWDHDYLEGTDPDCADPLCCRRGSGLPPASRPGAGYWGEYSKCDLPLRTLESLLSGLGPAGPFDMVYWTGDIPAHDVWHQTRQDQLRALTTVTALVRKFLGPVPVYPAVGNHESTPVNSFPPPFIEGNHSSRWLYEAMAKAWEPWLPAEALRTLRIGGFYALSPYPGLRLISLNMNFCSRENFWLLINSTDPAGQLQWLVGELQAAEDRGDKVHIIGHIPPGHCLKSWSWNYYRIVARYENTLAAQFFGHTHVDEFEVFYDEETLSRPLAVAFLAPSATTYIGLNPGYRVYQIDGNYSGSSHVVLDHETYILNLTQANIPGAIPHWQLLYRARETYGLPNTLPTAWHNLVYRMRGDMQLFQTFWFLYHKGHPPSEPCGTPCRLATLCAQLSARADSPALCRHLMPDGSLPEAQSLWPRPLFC
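HMU-PC0 cleavage (9 uM final) by human placental ASM, 60 min at 37 °C following 10 min compound exposure at RT; stopped at pH 10, fluorescence Ex 386/Em 447 nm.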
* = called active by the depositor; i = inactive; ? = inconclusive; . = no result given; [ ] = another dose, or the depositor's remark. Unless noted, the call rests on the fitted dose curve; in most records, active means well fitted curve in the direction sought with a large enough effect; inconclusive means small, poorly fitted or top-dose-only effect, or another doubt; inactive means no such curve, though single readings can be large; an effect the other way counts as inactive or inconclusive.

SMILES	PINK1 expr mod	p53 reactivator	CCT chaperon mod	12-LOX inh	Mm-Cpn inhibitor	ASM inhibitor
Cc1cccc(C(=O)Nc2ccc3oc(-c4ccc(F)cc4)nc3c2)c1	.	.	.	5%	.	.
COc1ccc(CN2C(=O)CO[C@H]3CN(Cc4c[nH]c5ccccc45)C[C@H]32)cc1	.	.	.	40µM*	.	.
CCN1C(=O)C(O)(CC(=O)c2c(C)coc2C)c2ccccc21 (configuration not stated)	3%	-1%	1	6%	-1%	0%
O=C(Cn1cc(S(=O)(=O)Cc2ccccc2F)c2ccccc21)Nc1ccc(F)c(Cl)c1	35µM*	.	.	-37%	.	.
CCOC(=O)c1nc2ccccc2nc1Nc1cccc(OC)c1	.	.	.	-28%	.	.
CCCCCCc1cc2cc(S(=O)(=O)c3ccc(F)c(Cl)c3)c(=O)oc2cc1O	13µM*	14%	-1	-14%	-2%	i
CCOc1ccc(/C=C(\C#N)C(=O)Nc2cccnc2)cc1	0%	-1%	-63*	-1%	-1%	5%
N#C/C(=C\c1coc2ccc(O)cc2c1=O)C(=O)Nc1nc2ccccc2s1	?	29%	-1	11µM*	-5%	-5%
Cc1cccc(N2CCC(N=CN(C)C)=N2)c1	-2%	?	1	45µM*	-4%	0%
CCOC(=O)C1(CCOc2ccccc2)CCN(Cc2cc(OC)ccc2OC)CC1	?	11%	1	-9%	2%	10%
O=C(Nc1ccc2oc(-c3ccc(F)cc3)nc2c1)c1ccccc1Cl	.	.	.	-2%	.	.
COc1ccc2[nH]cc(CCNC(=O)CCC[C@H]3NC[C@@H]4C[C@H]3CN(Cc3ccccc3)C4)c2c1	.	.	.	4µM*	.	.
Fc1cccc(NC(=S)NNc2c3ccccc3nc3ccccc23)c1	?	-2%	1	40µM*	?	74%
O=C(O)CCc1ccc(S(=O)(=O)NCCN2CCCC2)cc1	.	.	.	-10%	.	.
Cc1cccc(NC(=S)NCC2(C)CCCC3(C)c4ccc(C(C)C)cc4CCC23)c1 (configuration not stated)	.	.	.	16µM*	.	.
Cc1ccc(CN(C(=O)COc2ccc(Br)cc2)c2ccccn2)o1	1%	.	.	-10%	.	.
CC/C(=N/Nc1cccc(Cl)c1)c1cnnc(SC)n1	20µM*	3%	0	?	2%	-7%
CC1(CCc2ccccc2)NC(=O)N(CC(=O)Nc2ccccc2)C1=O (configuration not stated)	0%	1%	0	4%	0%	-3%
Cc1ccc(OCC(=O)Nc2ccc(S(=O)(=O)N(C)C3CCN(C)CC3)cc2)c(C)c1	2%	?	1	35µM*	2%	-2%
Cc1nn(CC(=O)Nc2ccc3c(c2)nc(CCN2CCOCC2)n3C)c(=O)c2ccccc12	.	.	.	38%	.	.
COc1cc(CCN(C(C)=O)C2C(=O)Nc3ccccc3N=C2c2ccc3c(c2)OCO3)cc(OC)c1 (configuration not stated)	4%	.	-2	2µM*	.	.
O=[N+]([O-])c1cc(C(F)(F)F)ccc1NCCCCNS(=O)(=O)c1ccc(Cl)cc1	?	12%	0	?	0%	-27%
O=C(Nc1c2c(nn1-c1ccc(Cl)cc1)CS(=O)(=O)C2)c1ccc2c(c1)OCO2	8%[38.3 µM]	-16%	2	-29%	2%	1%
Nc1[nH]c(=S)[nH]c(=O)c1-c1ccccc1	-1%	-5%	2	7.1µM*	-5%	6%
O=C(Nc1ccc(N2CCOCC2)c(S(=O)(=O)Nc2ccc(Cl)cc2)c1)c1cnccn1	2%	-5%	0	8.9µM*	3%	-13%
SMILES	PINK1 expr mod	p53 reactivator	CCT chaperon mod	12-LOX inh	Mm-Cpn inhibitor	ASM inhibitor
CCc1ccccc1NC(=O)c1cccc(NC(=O)/C=C/c2ccco2)c1	-2%	?	-2	-31%	-4%	-6%
COC(=O)C1=C(C)NC(=O)CC1c1cccc(Cl)c1Cl (configuration not stated)	1%	0%	-30*	?	0%	0%
CNc1ccc(Br)cc(C(=O)/C=C/c2ccc(Cl)cc2Cl)c1=O	7%	-11%	-1	13µM*	0%	-2%
CN(CC(=O)NC1(C#N)CCCCCC1)Cc1ccc(C(F)(F)F)cc1	.	.	.	10%	.	.
COc1ccc2c(C)c(CCC(=O)Nc3ccccc3)c(=O)oc2c1	.	.	.	3%	.	.
CCCOc1ccc(C(=O)N2CCC(c3nc4ccccc4o3)CC2)cc1	.	.	.	12%	.	.
COc1ccc(C2C(C(C)=O)=C(O)C(=O)N2CCO)c(OC)c1 (configuration not stated)	1%	-3%	1	?	1%	3%
CC(NC(=S)NC1CCCCC1)c1ccccc1 (configuration not stated)	0%	.	0	-13%	-1%	6%
CCOC(=O)C1(CCOc2ccccc2)CCN(Cc2cccc(OC)c2O)CC1	1%	7%	-1	7.1µM*	1%	2%
COC(=O)c1sc(-c2cccs2)cc1NC(=O)/C=C/C(=O)O	-1%	7%	-42*	-18%	?	15%
CC(=O)NC1(C)CCN(Cc2ccc(-c3cccc(F)c3)cc2)C1 (configuration not stated)	.	.	.	50µM*	.	.
CN1C[C@@H](NC(=O)CC(C)(C)CC(=O)O)C[C@H]1c1nc(-c2ccccc2)no1	.	.	.	126µM*	.	.
Cc1ccccc1CC(=O)N1CCC2(CC1)NC(=O)N(c1cccc(F)c1)N2	.	.	.	2.8µM*	.	.
O=C1/C(=C\c2ccc(Br)o2)Cc2ccccc21	0%	?	0	?	-9%	45%
CCCCn1c(N)c(N(CC)C(=O)Cn2c(CC)nc3ccccc32)c(=O)[nH]c1=O	.	.	.	25µM*	.	.
Cc1ccc(N/N=C/c2ccc(C)s2)cc1	.	.	.	56µM*	.	.
CCOc1cc(CNc2cccc3ccccc23)cc(Br)c1OCC(=O)NC(C)(C)C	0%[38.3 µM]	7%	-2	.	-1%	-9%
COc1cccc(NC(=O)CSc2nc3c(=O)[nH]cnc3n2C)c1	.	.	.	75%	.	.
Cc1ccc(N=CNc2ccc(C)cc2C)c(C)c1	3%	2%	-2	0%	-2%	3%
